Only some compounds are listed: those with a hit (about 4.8% of all), similar ones and a draw of the others.
SKKanGAS inh = blocks kanamycin growth of S. pyogenes SKKanGAS strain; 300,000 compounds, 1.3% hits; BacTiter-Glo, 6 h; inhibition, % at 7.5 µM;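 active = mean replicate score, as percent of positive control median, at least 50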;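 also: strain carries kanamycin resistance gene driven by streptokinase promoter and grows in 40 µg/ml kanamycin; loss of luminescence reflects streptokinase promoter inhibition or plain growth inhibition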
PfHsp90 yeast 2 = inhibits growth of yeast expressing Plasmodium falciparum Hsp90; inhibition, % at 9.4 µM; 310,000 compounds, 0.32% hits; AID 504621; S. cerevisiae expressing PfHsp90, BacTiter-Glo ATP, 48 h; yeast lacking PDR1 and PDR3 efflux regulators;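 active = every replicate shows inhibition above about 80%, whatever the replicate mean, limit read from the data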
tim23-1 inh = tim23-1 yeast growth inhibition; S. cerevisiae tim23-1 growth, BacTiter-Glo luminescence, 24 h; inhibition, % at 20 µM; 330,000 compounds, 1.3% hits; AID 463212;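 active = growth inhibition of the mutant yeast at or above 50%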;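 also: temperature-sensitive mutant grown at 25 °C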
NALP1 inh = inhibitors of NALP1 inflammasome in yeast; inhibition, % at 10 µM; S. cerevisiae NALP1/ASC/caspase-1 growth, X-gal OD620, 72 h; 280,000 compounds, 0.61% hits; AID 2071; in the data active = inhibition mostly above about 24%, no sharp cut-off; inactive = mostly below about 32%
TIM10 inh = inhibits growth of TIM10 yeast strain; S. cerevisiae TIM10 strain growth, BacTiter-Glo luminescence, 24 h; AID 463195; inhibition, % at 10 µM; 330,000 compounds, 1.4% hits;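 active = inhibition of 40% or more at the single tested concentration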;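 also: wild-type TIM10 isogenic control strain grown at permissive 25 °C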
tim10-1 inh = inhibits growth of tim10-1 mutant yeast | 330,000 compounds, 2.2% hits | inhibition, % at 20 µM | AID 463190 | S. cerevisiae tim10-1 ts strain growth, BacTiter-Glo, 24 h;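 active = inhibition of at least 40%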;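 also: mutant grown at 25 °C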
tim10-1 conf = tim10-1 yeast growth inhibition, confirmed. shares compounds with tim10-1 inh. S. cerevisiae tim10-1 ts strain growth, BacTiter-Glo, 24 h. inhibition, % at 20 µM. 7,400 compounds, 56% hits. AID 463213;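 active = inhibition of yeast growth at or above a set limit in either of two repeat tests at 20 µM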;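 also: tim10-1 mutant grown at permissive 25 °C to find synthetic lethal compounds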
Large screens that a line does not name were inactive (follow-up assays come after a bar, where shown).

C[C@@]12C(=O)Nc3ccc(Br)cc3C(=O)N1[C@H]1c3cc(Cl)ccc3OC[C@@H]1[C@@H]2c1ccccc1	none (no result: SKKanGAS inh, NALP1 inh)
COc1cccc(OC)c1-c1nn2c(-c3ccco3)nnc2s1	tim10-1 inh 45 | tim10-1 conf 31
C=CCSc1nc2c(c(C3CC=CCC3)c1C#N)CCC2 (stereo not given)	tim10-1 inh 40.9 | tim10-1 conf 60.2
COc1ccccc1Nc1nc(N)nc(CSC(=S)N2CCN(c3ccccc3)CC2)n1	none
CC1CN(c2nc3c(c(=O)n(Cc4ccc(Cl)cc4)c(=O)n3C)n2C)CC(C)O1 (stereo not given)	tim10-1 inh 44 | tim10-1 conf inactive
CCOC(=O)N1CCC(N(CCN(C)C)C(=S)Nc2cccc(Cl)c2C)CC1	none
COC(=O)c1cc(COc2ccc3oc(C)c(C(=O)OC(C)C)c3c2)c(C)o1	none
O=C1c2ccccc2S(=O)(=O)c2cc(C(=O)N(c3ccccn3)c3ccccn3)ccc21	tim10-1 inh 40.7 | tim10-1 conf inactive
O=[N+]([O-])c1ccc(Sc2nccn2Cc2ccccc2)c([N+](=O)[O-])c1	tim10-1 inh 51 | tim10-1 conf inactive
CCc1nc(N)c(C#N)c(-c2cccn2C)c1C	tim10-1 inh 41 (no result: NALP1 inh) | tim10-1 conf inactive
Nc1nn2c(-c3ccccc3)cc(=O)[nH]c2c1N=Nc1ccc(O)cc1	tim10-1 inh 40.7 | tim10-1 conf inactive
CC1=C(C(=O)O)N2C(=O)C(NC(=O)c3ccccc3Cl)C2SC1 (stereo not given)	none
O=C(c1ccc2c3n(nc2c1)-c1ccccc1CO3)N1CCCCC1	SKKanGAS inh 51, tim10-1 inh 51 | tim10-1 conf 48
COc1ccc(-c2cn3c4c(sc3n2)CCCC4)cc1	tim10-1 inh 41 | tim10-1 conf inactive
CC(=O)Nc1ccc(/C=N/Nc2nc3ccccc3[nH]2)cc1	none
COc1cc(/C=C/c2ccc3cccc(OC)c3n2)c(O)c([N+](=O)[O-])c1	none
CCCN1CCN(C(=O)C2CCN(S(=O)(=O)c3c(C)noc3/C=C/c3ccc(C)cc3)CC2)CC1	tim10-1 inh 54 | tim10-1 conf 28
COC(=O)c1ccsc1NC(=O)CS(=O)(=O)c1ccccc1	none (no result: PfHsp90 yeast 2, NALP1 inh)
CCOc1ccc(OCCCC(=O)ON=C(N)c2ccccc2Cl)cc1	none (no result: SKKanGAS inh, NALP1 inh)
CCOc1ccc(/C=N/Nc2ccc(Cl)nn2)c(O)c1	none
COc1ccc(S(=O)(=O)n2nc(OC(=O)c3ccncc3)cc2N)cc1	none
O=C(OC1CCCCC1=O)c1cc(Cl)ccc1[N+](=O)[O-] (stereo not given)	tim10-1 inh 45 | tim10-1 conf 39
COc1ccc2nc(SCC(=O)Nc3ccccc3C#N)[nH]c2c1	none
Cc1ccc(NC(=O)COc2ccc(Cl)cc2Cl)cc1S(=O)(=O)N1CCOCC1	tim10-1 inh 49 (no result: SKKanGAS inh, NALP1 inh) | tim10-1 conf inactive
CCCCNC(=O)c1onc(CSc2ccc(F)c(F)c2)c1C(=O)NCCCC	none (no result: NALP1 inh)
CCn1nc(NS(=O)(=O)c2ccc(C)cc2)c2cc3ccccc3nc21	tim10-1 inh 44 | tim10-1 conf inactive
C=CCSC1=C(C#N)C(c2ccccc2Cl)CC(=O)N1 (stereo not given)	none
Cn1nnnc1SC1CC(=O)N(c2ccccc2)C1=O (stereo not given)	none
COc1cc(NS(=O)(=O)c2ccc(NC(=O)COc3ccccc3Cl)cc2)nc(OC)n1	none (no result: PfHsp90 yeast 2)
O=C(CSc1ncnc2sc3c(c12)CCCCC3)NCc1ccco1	tim10-1 inh 47 | tim10-1 conf 34
COc1ccc(C)cc1S(=O)(=O)N1CCN(C(=O)c2ncoc2-c2ccc(C)cc2)CC1	none
COc1ccc(-c2cc(C(=O)OCc3ccccn3)c3ccccc3n2)cc1	tim10-1 inh 42 | tim10-1 conf inactive
CNC(=O)c1cc2cccc(OC)c2oc1=O	none
Cc1nnc(-c2cccc(Br)c2)c2cn(-c3cccc(Br)c3)nc12	none
Cc1ccc(C(=O)CN2CCN(c3ccccn3)CC2)c(C)c1	none
COc1ccc(Br)cc1/C=N/NC(=O)CNC(=O)C1COc2ccccc2O1 (stereo not given)	none
Cn1c(=O)c2c(nc(SCCN3CCOCC3)n2Cc2cccc3ccccc23)n(C)c1=O	tim10-1 inh 43.5 (no result: PfHsp90 yeast 2) | tim10-1 conf inactive
O=C1C(Cl)=C(Nc2cccc(O)c2)C(=O)N1Cc1ccccc1	tim10-1 inh 42 | tim10-1 conf 31
Oc1[nH]c2c(Cl)cc(Cl)cc2c1N=NC(=S)NCC1CCCO1 (stereo not given)	SKKanGAS inh 95, tim10-1 inh 46 | tim10-1 conf inactive
CCN1CCN(Cc2ccc(NC(=O)c3cc(NC(=O)c4cc(C)on4)cc(OC)c3)cc2C(F)(F)F)CC1	none
COC(=O)c1cn(-c2ccc(Cl)cc2)c(=O)c2ccccc12	tim10-1 inh 44 | tim10-1 conf inactive
O=C(Nc1nnc(C2=COCCO2)o1)c1ccc(Br)cc1	SKKanGAS inh 101, tim10-1 inh 42 | tim10-1 conf 39
CCOc1ccc(N(Cc2cc3ccc(C)cc3[nH]c2=O)S(=O)(=O)c2ccccc2)cc1	tim10-1 inh 42.2 | tim10-1 conf inactive
O=C(Oc1ccc2c(c1)O/C(=C\c1ccncc1)C2=O)c1ccccc1	tim10-1 inh 41.8 | tim10-1 conf inactive
CC(CNC(=O)COc1ccccc1)OC(=O)Nc1ccc(Cl)c(Cl)c1 (stereo not given)	tim10-1 inh 49.6 | tim10-1 conf 42.8
Cc1cc(=O)[nH]c2c1c(C)nn2-c1ccccc1	none (no result: PfHsp90 yeast 2)
CC1=NN(c2nc(-c3ccc(F)cc3)cs2)C(=O)C1	none
Cc1cc2nnc(SCc3ccc4c(c3)OCO4)n2c2ccccc12	none (no result: SKKanGAS inh, tim23-1 inh, NALP1 inh, TIM10 inh, tim10-1 inh)
COc1cccc(C(C)NC(=S)NCc2ccc(F)cc2)c1 (stereo not given)	tim10-1 inh 41.8 | tim10-1 conf inactive
Cc1ccc(/C=N/NC(=O)C[n+]2ccccc2)o1	none
Fc1ccc(-n2cc(-c3ccccc3)[n+]3c2SCC3)cc1	none
COc1cccc(OC)c1C(=O)Nc1ccc(Br)c(C(=O)c2ccccc2)c1	tim10-1 inh 41 | tim10-1 conf inactive
Cc1cccc(C)c1N/C=C/c1onc(C)c1[N+](=O)[O-]	none
O=c1oc2c(CN3CCOCC3)c(O)c(Cl)cc2c2c1CCCC2	none
CCCCOC(=O)n1c(SCC(=O)N(C)C)nc2ccccc21	tim10-1 inh 41 | tim10-1 conf inactive
Cc1ccc(-c2[nH]ncc2/C=C(\C#N)C(=O)NC2CCCCC2)cc1	none
Cc1nn(-c2ccc(Cl)cc2)c2[nH]c(CCl)cc(=O)c12	tim10-1 inh 62.5 | tim10-1 conf 31.8
CN1CCN(S(=O)(=O)c2ccc(Br)c3nsnc23)CC1	tim10-1 inh 46 (no result: PfHsp90 yeast 2) | tim10-1 conf inactive

From PubChem
